From PubChem BioAssay AID624296 (National Center for Advancing Translational Sciences (NCATS), 2012)
Out of some 350,000 compounds screened, about 9,900 (2.8%) were called active. Roughly 15% stayed inconclusive and do not appear here. Many of the other results were omitted from the sample, so actives are more common in it than they were. A number with no mark means an inactive call. Calls come from the whole dose curve; as a rule, active = well fitted activation curve with a large enough effect; inconclusive = small, poorly fitted or top-dose-only effect; inactive = no such curve, though single readings can be large or run the other way.

Test: A quantitative high throughput screen for small molecules that induce DNA re-replication in MCF 10a normal breast cells. For activity, positive = re-replication: % of control where 0% means no effect. Note: nearly all actives have a fitted effect of over 50% in size.
Details: MCF 10A DNA re-replication, Hoechst nuclear intensity, 48 h; series mostly up to 46.1 µM; activity, positive = re-replication: at the top concentration
From the text: H Molecular Libraries Probe Production Network [MLPCN]
NIH Chemical Genomics Center [NCGC]
Assay Provider: Melvin DePamphilis, NICHD, NIH
Eukaryotic cells normally restrict genome duplication to once per cell division. When this process is aberrant, DNA re-replication occurs when cells reinitiate DNA replication before the first round of replication is complete. DNA re-replication induces the DNA damage response, arrests cell proliferation, and triggers apoptosis. The cell cycle components cyclin A, Cdt-1, Cdc6 and geminin are critical regulators of this process and their misregulation results in DNA re-replication in normal and cancer cells. To identify compounds that induce re-replication in normal cells, an image-based assay was used to measure DNA content of nuclei, as detected by the fluorescent DNA binding dye, Hoechst. Cell nuclei were imaged by a fluorescence scanning plate imager and compounds that induce DNA re-replication were identified by the increase of nuclei with elevated fluorescence intensity
For screening, 250 cells in 5 uL/well were dispensed into black clear 1536-well plates (Aurora) using a solenoid-based dispenser. Following transfer of 23 nL compound or DMSO vehicle by a pin tool, the plates were incubated 48 hr at 37 C and 5% CO2. After addition of 1 uL/well Hoescht stain, the plates were incubated 40 min at 37 C, 5% CO2 and total intensity of fluorescent objects (nuclei) were enumerated by an Acumen Explorer Ex3 (TTP LabTech) fluorescence scanning plate imager (405 nm excitation, 500-530 nm emission).
Keywords: NIH Roadmap, MLPCN, MLI, MLSMR, qHTS, NCGC, DNA replication, cancer
Potency is the fitted concentration of half-maximal effect.

Compared with `N#Cc1cccc(NC(=O)C2CCCN(C(=O)c3ccc(Cl)cc3)C2)c1` (stereo unspecified), `CC(=O)Nc1cc(C(=O)O)ccc1S(=O)(=O)c1ccc(Cl)cc1` is lower in “activity, positive = re-replication” value: -3.89% for the first, -4.11% for the second.

First: C/C=C/c1ccc(OCC(=O)NNC(=O)CN(C)S(=O)(=O)c2ccc(C)cc2)c(OC)c1
Second: Cc1ccc(NS(=O)(=O)c2ccc(N/N=C/c3ccccc3OCC(=O)O)c([N+](=O)[O-])c2)c(C)c1
The “activity, positive = re-replication” value of the first is lower: -3.34% for the first, 7.31% for the second.

Going from `Cn1c(C(=O)NCCc2ccsc2)cc2c(=O)n(C)c3ccccc3c21` to `O=C(NCCc1ccccc1)c1c[nH]c2ccc(F)cc2c1=O`, the “activity, positive = re-replication” value falls from 4.88% to -1.92%.

First: CCn1c(=O)cc(OCC(=O)NCCCN2CCN(c3cccc(Cl)c3)CC2)c2ccccc21
Second: COc1cccc(-n2c(SCC(=O)NC3CCS(=O)(=O)C3)nc3ccccc3c2=O)c1 (stereo unspecified)
The “activity, positive = re-replication” value of the first is higher: 19.6% for the first, -0.959% for the second.

First: Cc1cccc(-c2oc3ccc(-c4ccc5c(c4)OCO5)cc3c2C#Cc2cncn2C)c1
Second: O=C(COC(=O)c1ccc(F)cc1)Nc1ccc2c(c1)OCO2
The “activity, positive = re-replication” value of the first is higher: 5.28% for the first, -2.32% for the second.

Compared with `c1ccc(CCc2ccccn2)cc1`, `O=C(COC(=O)c1ccccn1)Nc1cccc2ccccc12` is lower in “activity, positive = re-replication” value: 3.05% for the first, -0.533% for the second.

Going from `Cc1cccc(NS(=O)(=O)c2ccc(C)c(C(=O)NCc3cccnc3)c2)c1` to `O=C(O)c1ccccc1/C=N/Nc1ccc(S(=O)(=O)Nc2ccc(Cl)cc2)cc1[N+](=O)[O-]`, the “activity, positive = re-replication” value rises from 6.28% to 27.4%.

Compared with `O=[N+]([O-])c1ccc(O)c(/C=N/Nc2ccccc2[N+](=O)[O-])c1`, `CS(=O)(=O)c1ccc(Cl)c(NC(=O)Nc2ccccc2)c1` is lower in “activity, positive = re-replication” value: 11.1% for the first, 2.54% for the second.

Going from `O=S1(=O)CCOC[C@H](Cc2ccccc2)N1Cc1ccccc1Br` to `O=C(CSc1nc2ccccc2c(=O)n1-c1ccccc1F)N1CCOCC1`, the “activity, positive = re-replication” value falls from 12% to -2.83%.

Going from `CC(C)(C)c1nnc2sc(SCC(O)=C(C#N)c3nc4ccccc4[nH]3)nn2c1=O` to `Cc1cc(NC(C)C)n2c(nc3ccccc32)c1C#N`, the “activity, positive = re-replication” value rises from -7.27% to 0.0869%.

First: COc1ccccc1-c1sc2ccccc2c1-c1ccc(C(C)=O)cc1
Second: Cc1ccc(OC(=O)c2cc3ccccc3o2)cc1
The “activity, positive = re-replication” value of the first is higher: 96.3% for the first, -4.63% for the second.

Compared with `COc1ccccc1C1=CC(=O)CCC1`, `COc1ccccc1C(=O)COC(=O)COc1ccc(C#N)cc1` is lower in “activity, positive = re-replication” value: 4.21% for the first, -0.419% for the second.

Compared with `Cc1ccc(F)cc1NC(=O)CSCc1c(C)noc1C`, `Cc1cc(NC(=O)COc2ccccc2C#N)no1` is lower in “activity, positive = re-replication” value: 9.05% for the first, -3.52% for the second.

Compared with `O=C(COC(=O)c1ccc([N+](=O)[O-])o1)NC12CC3CC(CC(C3)C1)C2`, `CCN(CC(=O)Nc1ccccc1OC)C(=O)CC1CC2CCC1C2` (stereo unspecified) is lower in “activity, positive = re-replication” value: 2.77% for the first, -1.06% for the second.

First: N#CCC(=O)Nc1ccc(C(=O)OCC(=O)Nc2sc3c(c2C#N)CCCC3)cc1
Second: O=C(O)CSCC(=O)Nc1cccc(C(F)(F)F)c1
The “activity, positive = re-replication” value of the first is higher: 2.07% for the first, 0.525% for the second.

Compared with `COc1cc(OC)c(C(=O)NNC(=O)c2ccccc2-n2cccc2)cc1OC`, `Cc1ccc(NC(=O)c2cc3ccccc3o2)cc1` is lower in “activity, positive = re-replication” value: 4.63% for the first, 0.598% for the second.

Going from `C#CCOCCOCCOCCNc1nc(N2CCN(C(=O)[C@H](CCC(=O)O)n3cc(CN)nn3)CC2)nc(N2CCN(C(=O)[C@H](CCC(=O)O)n3cc(CN)nn3)CC2)n1` to `Nn1c(SCC(=O)NC2CCCc3ccccc32)nnc1C1CC1` (stereo unspecified), the “activity, positive = re-replication” value falls from -1.24% to -1.36%.

Going from `CC(C)c1cc(NCc2ccccn2)n2c(nc3ccccc32)c1C#N` to `Cc1noc(C)c1NC(=O)Nc1ccc2c(c1)C(=O)N([C@H](C)CO)C[C@H](C)[C@@H](CN(C)C(=O)Nc1ccccc1)O2`, the “activity, positive = re-replication” value falls from 14.3% to -0.387%.

Compared with `Cc1ccc(NS(=O)(=O)c2ccc(C(C)C)cc2)cc1S(=O)(=O)N1CCOCC1`, `Cc1noc(C)c1S(=O)(=O)N(C)C[C@H]1Oc2ccc(NC(=O)C3CC3)cc2C(=O)N([C@H](C)CO)C[C@@H]1C` is lower in “activity, positive = re-replication” value: 3.51% for the first, -4.09% for the second.

Going from `O=C(CN1C(=O)NC2(CCOc3ccccc32)C1=O)NCc1ccc(F)cc1` (stereo unspecified) to `Cc1cccc(NC(=O)c2cccc(C(F)(F)F)c2)c1`, the “activity, positive = re-replication” value falls from 0.67% to 0.159%.

Compared with `COc1ccc(-c2nc3c(s2)CCc2onc(-c4ccc(Br)cc4)c2-3)cc1`, `COc1ccc(-c2nc3n(c2Br)CCC3)cc1` is higher in “activity, positive = re-replication” value: -16.8% for the first, -5.29% for the second.

For `Cn1c(C(=O)NCCCN2CCN(c3cccc(Cl)c3)CC2)cc2c(=O)n(C)c3ccccc3c21`, the Potency was 14.6 µM (active).
For `Cc1cccc(COc2ccccc2/C=N/Nc2ccc([N+](=O)[O-])cc2)c1`, the Potency was 10.3 µM (active).
In the case of `COc1ccccc1-c1sc2ccccc2c1C#CC1(O)CCCCC1`, the Potency was 18.4 µM (active).
For `O=C(Nc1ccccc1)c1nnsc1S(=O)(=O)c1ccc(Cl)cc1`, the Potency was 13 µM (active).
In the case of `N#Cc1ccccc1NC(=O)COc1c(Br)cc(Br)c2cccnc12`, the Potency was 25.9 µM (active).
With `Cc1cc(NCc2ccco2)n2c(nc3ccccc32)c1C#N` the Potency was 16.4 µM (active).
In the case of `C/C(=N\NC(=S)Nc1ccc(C)cc1)c1cc2ccccc2o1`, the Potency was 13 µM (active).
In the case of `O=C(Nc1cccc(C(F)(F)F)c1)c1cc(Br)cc(Br)c1O`, the Potency was 4.73 µM (active).
For `COc1ccc(-c2nc3c(s2)CCc2onc(-c4ccc(OC)cc4)c2-3)cc1`, the Potency was 4.11 µM (active).
